# Reference: the supplement of paper PMC4466140
# Target: AgAbp1
# Test: SPOT peptide array binding signal intensity (averaged, normalized) (arbitrary units (background-subtracted, floor 0; scale differs between SH3 domains)); higher = stronger binding of the SH3 domain to the peptide
# How it was run: (§1)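 Detection of bound protein relied on anti-GST antibody, an HRP anti-mouse secondary and luminol, with imaging and quantification in Genespotter. The bound protein was GST-fused SH3 domains from four yeast species, incubated at 10 μg/ml overnight at 4°C in TBS-based blocking buffer on cellulose membranes carrying synthetic 15-mer peptides with cysteines replaced by serines. Binding signal is normalized, background-subtracted spot intensity averaged over replicates, in arbitrary units that differ between domains.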
row,Binder,SPOT peptide array binding signal intensity
1,NFKRLLPRDPSEKSS,1

# Target: AgBbc1
# Test: as above
# How it was run: as §1
row,Binder,SPOT peptide array binding signal intensity
1,NFKRLLPRDPSEKSS,0.75

# Target: AgBem1-D1
# Test: as above
# How it was run: as §1
row,Binder,SPOT peptide array binding signal intensity
1,NFKRLLPRDPSEKSS,105

# Target: AgBzz1-D1
# Test: as above
# How it was run: as §1
row,Binder,SPOT peptide array binding signal intensity
1,NFKRLLPRDPSEKSS,6

# Target: AgBzz1-D2
# Test: as above
# How it was run: as §1
row,Binder,SPOT peptide array binding signal intensity
1,NFKRLLPRDPSEKSS,35

# Target: AgCyk3
# Test: as above
# How it was run: as §1
row,Binder,SPOT peptide array binding signal intensity
1,NFKRLLPRDPSEKSS,0.5

# Target: AgFus1
# Test: as above
# How it was run: as §1
row,Binder,SPOT peptide array binding signal intensity
1,NFKRLLPRDPSEKSS,311

# Target: AgHof1
# Test: as above
# How it was run: as §1
row,Binder,SPOT peptide array binding signal intensity
1,NFKRLLPRDPSEKSS,32

# Target: AgHse1
# Test: as above
# How it was run: as §1
row,Binder,SPOT peptide array binding signal intensity
1,NFKRLLPRDPSEKSS,2610

# Target: AgLsb1
# Test: as above
# How it was run: as §1
row,Binder,SPOT peptide array binding signal intensity
1,NFKRLLPRDPSEKSS,2.5

# Target: AgLsb4
# Test: as above
# How it was run: as §1
row,Binder,SPOT peptide array binding signal intensity
1,NFKRLLPRDPSEKSS,50

# Target: AgMyo5
# Test: as above
# How it was run: as §1
row,Binder,SPOT peptide array binding signal intensity
1,NFKRLLPRDPSEKSS,1

# Target: AgNbp2
# Test: as above
# How it was run: as §1
row,Binder,SPOT peptide array binding signal intensity
1,NFKRLLPRDPSEKSS,≤ 0

# Target: AgRvs167
# Test: as above
# How it was run: as §1
row,Binder,SPOT peptide array binding signal intensity
1,NFKRLLPRDPSEKSS,2

# Target: AgSho1
# Test: as above
# How it was run: as §1
row,Binder,SPOT peptide array binding signal intensity
1,NFKRLLPRDPSEKSS,99.5

# Target: AgSla1-D1-D2
# Test: as above
# How it was run: as §1
row,Binder,SPOT peptide array binding signal intensity
1,NFKRLLPRDPSEKSS,15.5

# Target: AgSla1-D3
# Test: as above
# How it was run: as §1
row,Binder,SPOT peptide array binding signal intensity
1,NFKRLLPRDPSEKSS,5.5

# Target: CaAbp1-D1
# Test: as above
# How it was run: as §1
row,Binder,SPOT peptide array binding signal intensity
1,NFKRLLPRDPSEKSS,126

# Target: CaAbp1-D2
# Test: as above
# How it was run: as §1
row,Binder,SPOT peptide array binding signal intensity
1,NFKRLLPRDPSEKSS,30

# Target: CaBbc1
# Test: as above
# How it was run: as §1
row,Binder,SPOT peptide array binding signal intensity
1,NFKRLLPRDPSEKSS,≤ 0

# Target: CaBem1-D1
# Test: as above
# How it was run: as §1
row,Binder,SPOT peptide array binding signal intensity
1,NFKRLLPRDPSEKSS,≤ 0

# Target: CaBzz1-D1
# Test: as above
# How it was run: as §1
row,Binder,SPOT peptide array binding signal intensity
1,NFKRLLPRDPSEKSS,≤ 0

# Target: CaBzz1-D2
# Test: as above
# How it was run: as §1
row,Binder,SPOT peptide array binding signal intensity
1,NFKRLLPRDPSEKSS,17.8

# Target: CaCyk3
# Test: as above
# How it was run: as §1
row,Binder,SPOT peptide array binding signal intensity
1,NFKRLLPRDPSEKSS,≤ 0

# Target: CaFus1
# Test: as above
# How it was run: as §1
row,Binder,SPOT peptide array binding signal intensity
1,NFKRLLPRDPSEKSS,970

# Target: CaHof1
# Test: as above
# How it was run: as §1
row,Binder,SPOT peptide array binding signal intensity
1,NFKRLLPRDPSEKSS,0.5

# Target: CaHse1
# Test: as above
# How it was run: as §1
row,Binder,SPOT peptide array binding signal intensity
1,NFKRLLPRDPSEKSS,81

# Target: CaLsb1
# Test: as above
# How it was run: as §1
row,Binder,SPOT peptide array binding signal intensity
1,NFKRLLPRDPSEKSS,0.5

# Target: CaLsb4
# Test: as above
# How it was run: as §1
row,Binder,SPOT peptide array binding signal intensity
1,NFKRLLPRDPSEKSS,≤ 0

# Target: CaMyo5
# Test: as above
# How it was run: as §1
row,Binder,SPOT peptide array binding signal intensity
1,NFKRLLPRDPSEKSS,7

# Target: CaNbp2
# Test: as above
# How it was run: as §1
row,Binder,SPOT peptide array binding signal intensity
1,NFKRLLPRDPSEKSS,286

# Target: CaRvs167
# Test: as above
# How it was run: as §1
row,Binder,SPOT peptide array binding signal intensity
1,NFKRLLPRDPSEKSS,6.33

# Target: CaRvs167-3
# Test: as above
# How it was run: as §1
row,Binder,SPOT peptide array binding signal intensity
1,NFKRLLPRDPSEKSS,31.5

# Target: CaSho1
# Test: as above
# How it was run: as §1
row,Binder,SPOT peptide array binding signal intensity
1,NFKRLLPRDPSEKSS,340

# Target: CaSla1-D1-D2
# Test: as above
# How it was run: as §1
row,Binder,SPOT peptide array binding signal intensity
1,NFKRLLPRDPSEKSS,≤ 0

# Target: CaSla1-D3
# Test: as above
# How it was run: as §1
row,Binder,SPOT peptide array binding signal intensity
1,NFKRLLPRDPSEKSS,1

# Target: ScAbp1
# Test: as above
# How it was run: as §1
row,Binder,SPOT peptide array binding signal intensity
1,NFKRLLPRDPSEKSS,66.5

# Target: ScBbc1
# Test: as above
# How it was run: as §1
row,Binder,SPOT peptide array binding signal intensity
1,NFKRLLPRDPSEKSS,≤ 0

# Target: ScBem1-D1
# Test: as above
# How it was run: as §1
row,Binder,SPOT peptide array binding signal intensity
1,NFKRLLPRDPSEKSS,27

# Target: ScBzz1-D1
# Test: as above
# How it was run: as §1
row,Binder,SPOT peptide array binding signal intensity
1,NFKRLLPRDPSEKSS,21

# Target: ScBzz1-D2
# Test: as above
# How it was run: as §1
row,Binder,SPOT peptide array binding signal intensity
1,NFKRLLPRDPSEKSS,18

# Target: ScCyk3
# Test: as above
# How it was run: as §1
row,Binder,SPOT peptide array binding signal intensity
1,NFKRLLPRDPSEKSS,105

# Target: ScFus1
# Test: as above
# How it was run: as §1
row,Binder,SPOT peptide array binding signal intensity
1,NFKRLLPRDPSEKSS,308

# Target: ScHof1
# Test: as above
# How it was run: as §1
row,Binder,SPOT peptide array binding signal intensity
1,NFKRLLPRDPSEKSS,3

# Target: ScHse1
# Test: as above
# How it was run: as §1
row,Binder,SPOT peptide array binding signal intensity
1,NFKRLLPRDPSEKSS,2620

# Target: ScLsb1
# Test: as above
# How it was run: as §1
row,Binder,SPOT peptide array binding signal intensity
1,NFKRLLPRDPSEKSS,1

# Target: ScLsb2
# Test: as above
# How it was run: as §1
row,Binder,SPOT peptide array binding signal intensity
1,NFKRLLPRDPSEKSS,2

# Target: ScLsb3
# Test: as above
# How it was run: as §1
row,Binder,SPOT peptide array binding signal intensity
1,NFKRLLPRDPSEKSS,83.5

# Target: ScLsb4
# Test: as above
# How it was run: as §1
row,Binder,SPOT peptide array binding signal intensity
1,NFKRLLPRDPSEKSS,1

# Target: ScMyo3
# Test: as above
# How it was run: as §1
row,Binder,SPOT peptide array binding signal intensity
1,NFKRLLPRDPSEKSS,2

# Target: ScMyo5
# Test: as above
# How it was run: as §1
row,Binder,SPOT peptide array binding signal intensity
1,NFKRLLPRDPSEKSS,4.5

# Target: ScNbp2
# Test: as above
# How it was run: as §1
row,Binder,SPOT peptide array binding signal intensity
1,NFKRLLPRDPSEKSS,35.5

# Target: ScPex13
# Test: as above
# How it was run: as §1
row,Binder,SPOT peptide array binding signal intensity
1,NFKRLLPRDPSEKSS,3.5

# Target: ScRvs167
# Test: as above
# How it was run: as §1
row,Binder,SPOT peptide array binding signal intensity
1,NFKRLLPRDPSEKSS,16.2

# Target: ScSho1
# Test: as above
# How it was run: as §1
row,Binder,SPOT peptide array binding signal intensity
1,NFKRLLPRDPSEKSS,1040

# Target: ScSla1-D1-D2
# Test: as above
# How it was run: as §1
row,Binder,SPOT peptide array binding signal intensity
1,NFKRLLPRDPSEKSS,35.5

# Target: ScSla1-D3
# Test: as above
# How it was run: as §1
row,Binder,SPOT peptide array binding signal intensity
1,NFKRLLPRDPSEKSS,0.5

# Target: SpAbp1-D1
# Test: as above
# How it was run: as §1
row,Binder,SPOT peptide array binding signal intensity
1,NFKRLLPRDPSEKSS,21

# Target: SpBbc1
# Test: as above
# How it was run: as §1
row,Binder,SPOT peptide array binding signal intensity
1,NFKRLLPRDPSEKSS,1

# Target: SpBzz1-D1
# Test: as above
# How it was run: as §1
row,Binder,SPOT peptide array binding signal intensity
1,NFKRLLPRDPSEKSS,17.5

# Target: SpBzz1-D2
# Test: as above
# How it was run: as §1
row,Binder,SPOT peptide array binding signal intensity
1,NFKRLLPRDPSEKSS,0.5

# Target: SpCyk3
# Test: as above
# How it was run: as §1
row,Binder,SPOT peptide array binding signal intensity
1,NFKRLLPRDPSEKSS,7

# Target: SpHof1
# Test: as above
# How it was run: as §1
row,Binder,SPOT peptide array binding signal intensity
1,NFKRLLPRDPSEKSS,283

# Target: SpHof1-2
# Test: as above
# How it was run: as §1
row,Binder,SPOT peptide array binding signal intensity
1,NFKRLLPRDPSEKSS,88

# Target: SpHof1-3
# Test: as above
# How it was run: as §1
row,Binder,SPOT peptide array binding signal intensity
1,NFKRLLPRDPSEKSS,1360

# Target: SpHse1
# Test: as above
# How it was run: as §1
row,Binder,SPOT peptide array binding signal intensity
1,NFKRLLPRDPSEKSS,2380

# Target: SpLsb1
# Test: as above
# How it was run: as §1
row,Binder,SPOT peptide array binding signal intensity
1,NFKRLLPRDPSEKSS,≤ 0

# Target: SpLsb4
# Test: as above
# How it was run: as §1
row,Binder,SPOT peptide array binding signal intensity
1,NFKRLLPRDPSEKSS,23

# Target: SpMyo1
# Test: as above
# How it was run: as §1
row,Binder,SPOT peptide array binding signal intensity
1,NFKRLLPRDPSEKSS,7.25

# Target: SpNbp2
# Test: as above
# How it was run: as §1
row,Binder,SPOT peptide array binding signal intensity
1,NFKRLLPRDPSEKSS,44

# Target: SpPex13
# Test: as above
# How it was run: as §1
row,Binder,SPOT peptide array binding signal intensity
1,NFKRLLPRDPSEKSS,5

# Target: SpRvs167
# Test: as above
# How it was run: as §1
row,Binder,SPOT peptide array binding signal intensity
1,NFKRLLPRDPSEKSS,19.3

# Target: SpSla1-D1-D2
# Test: as above
# How it was run: as §1
row,Binder,SPOT peptide array binding signal intensity
1,NFKRLLPRDPSEKSS,0.5

# Target: SpSla1-D3
# Test: as above
# How it was run: as §1
row,Binder,SPOT peptide array binding signal intensity
1,NFKRLLPRDPSEKSS,3
